These results are taken from PubChem BioAssay (NCATS).

Inconclusive results are not listed. Active and inactive are the calls of the source. Unless noted, calls follow the shape of the dose curve; as a rule, active = well fitted curve in the direction sought with a large enough effect; inconclusive = small, poorly fitted or top-dose-only effect, or another doubt; inactive = no such curve, though single readings can be large; an effect the other way counts as inactive or inconclusive.

Experiment [1] is described as follows: qHTS for Inhibitors of the Functional Ribonucleoprotein Complex (vRNP) of Lassa (LASV) Arenavirus: LASV Primary Screen - GLuc reporter signal (AID 1347082; calls by dose curve; tested in HEK293 reporter line; also: nearly all actives have a fitted effect of over 60% in size; also: potency is read from the fitted curve at half-maximal effect).
The nature of experiment [2]: qHTS for Inhibitors of the Functional Ribonucleoprotein Complex (vRNP) of Lassa (LASV) Arenavirus: Viability assay - alamar blue signal for LASV Primary Screen (AID 1347083; calls by dose curve; tested in HEK293 reporter line; also: series mostly up to about 57 µM; nearly all actives have a fitted effect of over 80% in size).
Experiment [3] in a line: qHTS for Inhibitors of the Functional Ribonucleoprotein Complex (vRNP) of Lymphocytic Choriomeningitis Arenaviruses (LCMV): Viability assay - alamar blue signal for LCMV Primary Screen (AID 1347085; calls by dose curve; tested in HEK293 reporter line; also: nearly all actives have a fitted effect of over 80% in size; also: potency is read from the fitted curve at half-maximal effect).
The target in experiment [4] is Nucleoprotein (Lymphocytic choriomeningitis virus (strain Armstrong)) (UniProt P09992). The experiment in a line: qHTS for Inhibitors of the Functional Ribonucleoprotein Complex (vRNP) of Lymphocytic Choriomeningitis Arenaviruses (LCMV): LCMV Primary Screen - GLuc reporter signal (AID 1347086; calls by dose curve; also: nearly all actives have a fitted effect of over 70% in size; also: potency is read from the fitted curve at half-maximal effect).
Experiment [5] can be described thus: qHTS of pediatric cancer cell lines to identify multiple opportunities for drug repurposing: Primary screen for TC32 cells (AID 1347089). Also: nearly all actives have a fitted effect of over 60% in size. In short, it runs like this:
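TC32 cells, 500-1,000/well in growth medium, compound-treated 48 h at 37 °C; viability from CellTiter-Glo luminescence. Primary screen: MIPE 11-point (0.78 nM–46 µM final), NPC 8-point (0.59 nM–46 µM final); confirmatory at 11-point dilutions.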

The nature of experiment [6]: qHTS of pediatric cancer cell lines to identify multiple opportunities for drug repurposing: Primary screen for A673 cells (AID 1347092). Also: nearly all actives have a fitted effect of over 45% in size. Also: potency is read from the fitted curve at half-maximal effect. The procedure, abridged:
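A673 cells (500-1,000 cells/well) were treated 48 hours at 37 degrees C with compounds at 11-point (0.78 nM to 46 µM) or 8-point (0.59 nM to 46 µM) dilutions. Viability read by CellTiter-Glo luminescence; concentration-response curves fitted.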

Experiment [7] is described as follows: qHTS of pediatric cancer cell lines to identify multiple opportunities for drug repurposing: Primary screen for U-2 OS cells (AID 1347096). Also: nearly all actives have a fitted effect of over 50% in size. In short, it runs like this: (§1)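 Viability after 48 h compound treatment at 37C, 500-1,000 cells/well, read as ATP luminescence with CellTiter-Glo. Primary screens used 11-point (MIPE, 0.78 nM-46 µM) or 8-point (NPC, 0.59 nM-46 µM) final concentrations; follow-up screens used 11-point dilutions.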

Experiment [8] can be described thus: qHTS of pediatric cancer cell lines to identify multiple opportunities for drug repurposing: Primary screen for LAN-5 cells (AID 1347100). Also: potency is read from the fitted curve at half-maximal effect. The procedure, abridged:
as §1

The nature of experiment [9]: qHTS of pediatric cancer cell lines to identify multiple opportunities for drug repurposing: Primary screen for SJ-GBM2 cells (AID 1347091). Also: potency is read from the fitted curve at half-maximal effect. In short, it runs like this: (§2)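 Viability measured as metabolically active cells via CellTiter-Glo luminescence following 48 hours of compound exposure, 11-point dilutions in confirmatory testing. 500-1,000 cells/well plated 5 hours before dosing; controls were DMSO and 2.3 µM bortezomib.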

A short description of experiment [10]: qHTS of pediatric cancer cell lines to identify multiple opportunities for drug repurposing: Primary screen for SK-N-MC cells (AID 1347093). Also: series mostly up to about 46 µM. The procedure, abridged:
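Metabolically active cells were quantified by ATP-dependent luminescence (CellTiter-Glo, 15 min at room temperature) following 48 h treatment. Cells had been plated at 500-1,000 per well and settled for 5 h beforehand.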

The nature of experiment [11]: qHTS of pediatric cancer cell lines to identify multiple opportunities for drug repurposing: Primary screen for BT-37 cells (AID 1347094). Also: series mostly up to about 57 µM. The procedure, abridged: (§3)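 500-1,000 cells/well; 5 h pre-incubation 37 °C/5% CO2; compound pinned; 48 h; CellTiter-Glo, 15 min RT; luminescence. MIPE 11-pt from 0.78 nM, NPC 8-pt from 0.59 nM final. Bortezomib 2.3 µM final as positive control.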

Experiment [12] in a line: qHTS of pediatric cancer cell lines to identify multiple opportunities for drug repurposing: Primary screen for NB-EBc1 cells (AID 1347095). In short, it runs like this:
as §3

Experiment [13] is described as follows: qHTS of pediatric cancer cell lines to identify multiple opportunities for drug repurposing: Primary screen for Saos-2 cells (AID 1347097). Also: nearly all actives have a fitted effect of over 40% in size. In short, it runs like this: as §3
Experiment [14] can be described thus: qHTS of pediatric cancer cell lines to identify multiple opportunities for drug repurposing: Primary screen for SK-N-SH cells (AID 1347098).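 Also: DMSO served as neutral control and bortezomib at 2.3 µM as positive control; nearly all actives have a fitted effect of over 65% in size.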 In short, it runs like this:
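Cells (500-1,000/well) rested 5 h, then received compounds for 48 h; metabolically active cells were measured by CellTiter-Glo luminescence. Final concentrations spanned up to 46 µM (MIPE, 11-point) or 0.59 nM-46 µM (NPC, 8-point) in primary screens, 11-point in follow-ups.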

Experiment [15] can be described thus: qHTS of pediatric cancer cell lines to identify multiple opportunities for drug repurposing: Primary screen for DAOY cells (AID 1347090). Also: series mostly up to about 46 µM; nearly all actives have a fitted effect of over 55% in size. The procedure, abridged: as §2
Experiment [16] is described as follows: qHTS of pediatric cancer cell lines to identify multiple opportunities for drug repurposing: Primary screen for NB1643 cells (AID 1347099). Also: nearly all actives have a fitted effect of over 50% in size. In short, it runs like this: as §3

Chain of Nucleoprotein (Lymphocytic choriomeningitis virus (strain Armstrong)) (P09992 whole entry, looked up): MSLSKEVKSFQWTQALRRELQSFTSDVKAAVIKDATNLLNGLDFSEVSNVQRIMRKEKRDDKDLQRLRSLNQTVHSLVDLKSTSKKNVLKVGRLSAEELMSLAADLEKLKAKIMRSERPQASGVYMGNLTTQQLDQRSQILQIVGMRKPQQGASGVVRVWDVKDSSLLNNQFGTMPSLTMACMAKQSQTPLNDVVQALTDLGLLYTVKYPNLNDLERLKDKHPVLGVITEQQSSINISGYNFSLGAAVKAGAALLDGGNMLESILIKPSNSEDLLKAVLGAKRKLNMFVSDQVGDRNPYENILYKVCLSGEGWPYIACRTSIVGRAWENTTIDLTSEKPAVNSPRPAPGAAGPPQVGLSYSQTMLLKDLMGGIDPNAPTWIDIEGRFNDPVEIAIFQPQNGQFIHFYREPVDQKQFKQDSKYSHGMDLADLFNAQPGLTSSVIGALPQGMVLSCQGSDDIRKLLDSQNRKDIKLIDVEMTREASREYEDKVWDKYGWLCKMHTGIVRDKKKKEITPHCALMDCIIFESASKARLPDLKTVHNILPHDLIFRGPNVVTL

Turning to `O=C(CCl)c1ccc(Cl)cc1Cl`, the Potency entry in [1], in experiment [2], in [3], in experiment [4], in experiment [5] and in [7] was “inactive” throughout. For the same molecule, the Potency in [6] is 26.6 µM (active); in [8], 16.8 µM (active).
Consider `O=c1[nH]c2ccccc2n1CCCN1CCN(C(c2ccccc2)c2ccccc2)CC1`, for which the Potency entry in experiment [1], in [2] and in experiment [4] was “inactive” each time.
With `ClCCCN1CCN(c2cccc(Cl)c2)CC1`, the Potency entry in [1], in experiment [2], in [3], in [4], in experiment [5] and in [9] was “inactive” throughout. The Potency entry in experiment [10], in experiment [11], in [12], in [7], in experiment [13] and in [14] was “inactive” each time. In addition, the Potency result in experiment [8] was “inactive”.
With `CNC(=O)Oc1cccc2ccccc12`, the Potency result in [1], in experiment [2], in [3], in experiment [4], in experiment [15] and in experiment [9] was “inactive” each time. Further, the Potency result in experiment [6], in [10], in [11], in experiment [12], in [13] and in [14] was “inactive” throughout. Moreover, the Potency entry in experiment [16] and in experiment [8] was “inactive” throughout.
Regarding `CC(C)(C)OC(=O)c1ncn2c1[C@@H]1CCCN1C(=O)c1c(Br)cccc1-2`, the Potency entry in experiment [1], in experiment [2], in experiment [3], in [5], in experiment [15] and in experiment [9] was “inactive” each time. Besides, the Potency entry in experiment [10], in experiment [11], in experiment [12], in experiment [13], in [14] and in experiment [16] was “inactive” in each case. In addition, in [8], the Potency result was “inactive”.
Consider `CN1CCC(=C2c3ccccc3CCc3cccnc32)CC1`, for which the Potency entry in [1], in experiment [2] and in [4] was “inactive” in each case.
As for `CN1CCc2cc(Cl)c(O)cc2[C@H]2c3ccccc3CC[C@@H]21`, the Potency result in [1], in experiment [2], in [3], in experiment [4], in experiment [5] and in experiment [9] was “inactive” throughout. The Potency result in [10], in experiment [12], in [7], in experiment [13], in experiment [16] and in experiment [8] was “inactive” in each case.
For the molecule `CC(CNC1CCCCC1)OC(=O)c1ccccc1` (centres undefined), the Potency result in experiment [1], in [2] and in experiment [4] was “inactive” throughout.
On to `COc1cc(N)c(Cl)cc1C(=O)NC1CCN(Cc2ccccc2)CC1`, for which the Potency result in experiment [1], in experiment [3] and in experiment [4] was “inactive” throughout.
`COC[C@@H](c1ccc(C(F)(F)F)cc1)N1CCN(C2(C)CCN(C(=O)c3c(C)ncnc3C)CC2)C[C@H]1C`: the Potency result in experiment [1] was “inactive”. Moreover, in experiment [3], the Potency is 38.5 µM (active).
For `Cc1nnc2n1-c1sc(CCc3ccc(CC(C)C)cc3)cc1C(c1ccccc1Cl)=NC2C` (centres undefined), the Potency result in [1] and in experiment [2] was “inactive” throughout. Moreover, the Potency was 26.6 µM (active) in experiment [9] and 23.7 µM (active) in experiment [8].
As for `CC(NCCC(c1ccccc1)c1ccccc1)c1ccccc1` (centres undefined), the Potency entry in experiment [1] and in experiment [3] was “inactive” throughout.
In the case of `O=C(N[C@@H]1N=C(c2ccccc2F)c2cccc3c2N(CC3)C1=O)c1cc2ccccc2[nH]1`, the Potency result in experiment [1], in experiment [3], in experiment [4], in experiment [5], in [9] and in [11] was “inactive” in each case. Further, the Potency result in experiment [12], in [7], in experiment [16] and in experiment [8] was “inactive” each time.
Take `CC/C(=C(/CC)c1ccc(O)cc1)c1ccc(O)cc1`: the Potency result in experiment [1] and in [3] was “inactive” in each case.
As for `CCC(=O)C(CCN(C)C)(c1ccccc1)c1ccccc1`, the Potency entry in experiment [1], in experiment [2], in [5], in experiment [9], in experiment [6] and in experiment [10] was “inactive” each time. Also, the Potency entry in experiment [11], in experiment [12], in [13], in experiment [16] and in [8] was “inactive” throughout.
`CCC(=O)O[C@]1(C(=O)CCl)[C@@H](C)C[C@H]2[C@@H]3CCC4=CC(=O)C=C[C@]4(C)[C@@]3(F)[C@@H](O)C[C@@]21C`: the Potency entry in experiment [1], in experiment [3] and in experiment [4] was “inactive” in each case.
Regarding `CCOC(=O)[C@H](CCc1ccccc1)N[C@@H](C)C(=O)N(CC(=O)O)C1Cc2ccccc2C1`, the Potency result in experiment [1], in [3] and in experiment [4] was “inactive” in each case.
Take `CCN(CC)CCOc1ccc(C(O)(Cc2ccc(Cl)cc2)c2ccc(C)cc2)cc1` (centres undefined): the Potency entry in [1], in [3] and in experiment [4] was “inactive” in each case.
In the case of `CN1CCN(CCC(=O)N2c3ccccc3Sc3ccc(C(F)(F)F)cc32)CC1`, the Potency result in experiment [1] and in [4] was “inactive” each time.
In the case of `O=C(NOCC1CC1)c1ccc(F)c(F)c1Nc1ccc(I)cc1Cl`, the Potency result in experiment [1], in experiment [3] and in experiment [4] was “inactive” throughout.
For the molecule `O=Cc1ccc(O)c(O)c1O`, the Potency entry in experiment [1], in experiment [3] and in experiment [4] was “inactive” throughout.
For the molecule `CN(C)C(=O)Oc1cc(OC(=O)N(C)C)cc(C(O)CNC(C)(C)C)c1` (centres undefined), the Potency entry in experiment [1], in experiment [3], in experiment [4], in [5], in experiment [9] and in experiment [10] was “inactive” in each case. In addition, the Potency entry in experiment [11], in experiment [12], in experiment [7], in [14], in [16] and in [8] was “inactive” each time.
Consider `COc1ccc2cc3[n+](cc2c1OC)CCc1cc2c(cc1-3)OCO2`, for which the results for the Potency in experiment [1] and in [4] were 27.3 µM (active) and 19.3 µM (active), respectively. Moreover, the Potency entry in experiment [3] was “inactive”.
On the same counts, the results for `O=S(=O)(O)NC1CCCCC1` are “inactive”, “inactive” and “inactive”.
For `COC(=O)Nc1nc2ccc(S(=O)c3ccccc3)cc2[nH]1` (centres undefined), the Potency entry in experiment [1] and in experiment [4] was “inactive” each time.
Regarding `COc1cc(O)c(C(=O)c2ccccc2)cc1S(=O)(=O)O`, the Potency result in [1] and in experiment [4] was “inactive” in each case.
For `CN1CCCC(n2nc(Cc3ccc(Cl)cc3)c3ccccc3c2=O)CC1` (centres undefined), the Potency entry in experiment [1] and in [4] was “inactive” throughout.
As for `COc1ccc(OC(=O)N(CC(=O)O)Cc2ccc(OCCc3nc(-c4ccccc4)oc3C)cc2)cc1`, the Potency entry in [1], in experiment [3] and in experiment [4] was “inactive” in each case.
In the case of `CCCOc1ccc2nc(NC(=O)OC)[nH]c2c1`, the Potency entry in experiment [1] and in experiment [4] was “inactive” in each case. For the same molecule, the Potency in experiment [3] is 0.0172 µM (active).
Turning to `CCCCCCCCCCCCCCCC[N+](C)(C)Cc1ccccc1`, the Potency entry in [1] and in experiment [3] was “inactive” in each case.
Regarding `CN(C)CC/C=C1\c2ccccc2Sc2ccc(Cl)cc21`, the Potency result in experiment [1], in [3] and in experiment [4] was “inactive” each time.
As to `C[C@@H]1CN(CCCn2c3ccccc3c3ccccc32)C[C@H](C)N1`, the Potency entry in experiment [1], in experiment [3] and in [4] was “inactive” in each case.
Take `CN1CCC(=C2c3ccccc3CC(=O)c3sccc32)CC1`: the Potency result in experiment [1], in experiment [3] and in [4] was “inactive” in each case.
As to `C[C@]12Cc3nonc3C[C@@H]1CC[C@@H]1[C@@H]2CC[C@@]2(C)[C@H]1CC[C@]2(C)O`, the Potency entry in [1], in experiment [3], in experiment [4], in experiment [5], in experiment [15] and in experiment [7] was “inactive” each time. The Potency entry in experiment [14] and in experiment [16] was “inactive” each time.
